Measurements taken from the supplement of paper PMC10849652.
Targets with a hit are over-represented here; the source holds about 7,900 in all. About 0.6% of all pairs of compound and target were hits.

Legend:
Test in all cases: log2 fold change, soluble protein after heating vs DMSO (PISA); higher = thermal stabilisation; K562 cells, 10 uM, 30 min; active = over 0.2 and 3.5 SD of the protein, either way, in both replicates (recomputed)
erlotinib = compound: C#Cc1cccc(Nc2ncnc3cc(OCCOC)c(OCCOC)cc23)c1 [erlotinib]
Method in brief: (§1)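 Soluble protein was quantified by TMTpro 16plex LC-MS/MS after channel sums were equalised. It was obtained as the supernatant after 21,000xg for 90 min from pooled aliquots of K562 cells (2×10^6 cells/mL, 10 μM compound, 30 min) heated for 3 min across 48°C-58°C and extracted in PBS with 0.5% NP-40 at 4°C. Thermal stability values are relative to control samples and come from duplicates. They are given as log2 fold changes.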

[1] = compound: C1=CC(=CC=C1C2=NC3=C(N2)C=C(C=C3)C(=O)N)OC4=CC=C(C=C4)Cl
Method in brief: as §1

[2] = compound: C1=CC2=NC=CN=C2C=C1/C=C/3\C(=O)NC(=O)S3
Method in brief: as §1

[3] = compound: C1=CC(=C(C=C1Cl)C2=NC3=NC=CN=C3C(=N2)NC4=CC=NC=C4)F
Method in brief: as §1

[4] = compound: C1=CC=C(C=C1)C2=NC(=C(N2)C3=CC=NC=C3)C4=CC(=C(C=C4)Cl)O
Method in brief: as §1

[5] = compound: C1CCN(C1)C(=O)NC2=CC=CC(=C2)NC3=NC=C(C(=N3)NCCC4=CN=CN4)Br
Method in brief: as §1

[6] = compound: C1CN(CCC1(CC2=CC=C(C=C2)Cl)N)C3=NC=NC4=C3C=CN4
Method in brief: as §1

[7] = compound: C/C(=N\NC(=O)C1=CC(=CC=C1)S(=O)(=O)N2CCOCC2)/C3=C(C=CC(=C3)Cl)O
Method in brief: as §1

[8] = compound: C1=CC2=C(C=CC(=C2)/C=C\3/C(=O)NC(=NCC4=CC=CS4)S3)N=C1
Method in brief: as §1

[9] = compound: C1=CC=C2C(=C1)C3=NNC4=CC=CC(=C43)C2=O
Method in brief: as §1

Measured: log2 fold change

PRKX (UniProt P51817)
inactive: erlotinib 0.169 | [1] 0.035 | [2] 0

PCID2 (UniProt Q5JVF3)
Chain of UniProt Q5JVF3 (Q5JVF3 whole entry, looked up): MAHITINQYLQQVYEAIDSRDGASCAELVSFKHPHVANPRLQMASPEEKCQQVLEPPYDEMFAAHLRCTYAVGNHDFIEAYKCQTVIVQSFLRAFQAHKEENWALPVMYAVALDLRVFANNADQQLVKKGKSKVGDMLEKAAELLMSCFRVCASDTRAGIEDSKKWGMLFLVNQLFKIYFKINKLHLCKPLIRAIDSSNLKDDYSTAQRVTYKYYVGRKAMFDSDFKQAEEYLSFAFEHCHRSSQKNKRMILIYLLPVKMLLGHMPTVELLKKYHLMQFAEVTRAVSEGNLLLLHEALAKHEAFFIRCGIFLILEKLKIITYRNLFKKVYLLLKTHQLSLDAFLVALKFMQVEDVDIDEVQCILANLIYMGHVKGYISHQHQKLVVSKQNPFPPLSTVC
inactive: erlotinib 0.086 | [3] -0.088 | [1] -0.021 | [2] 0.028 | [4] -0.005 | [5] -0.086 | [6] -0.161

PTEN isoform 2 (UniProt P60484)
Chain of UniProt P60484 (P60484 whole entry, looked up): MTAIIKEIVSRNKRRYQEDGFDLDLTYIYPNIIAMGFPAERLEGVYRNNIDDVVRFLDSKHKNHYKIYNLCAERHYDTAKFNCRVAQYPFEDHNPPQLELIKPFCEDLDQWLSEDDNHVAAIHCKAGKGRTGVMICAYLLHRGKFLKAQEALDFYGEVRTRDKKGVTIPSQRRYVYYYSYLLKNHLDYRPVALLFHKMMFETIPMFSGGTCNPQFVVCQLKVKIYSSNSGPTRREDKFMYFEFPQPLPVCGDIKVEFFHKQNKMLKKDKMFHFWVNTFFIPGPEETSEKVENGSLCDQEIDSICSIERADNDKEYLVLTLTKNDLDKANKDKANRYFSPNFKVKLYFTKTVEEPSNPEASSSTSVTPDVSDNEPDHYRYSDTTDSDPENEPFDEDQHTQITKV
inactive: erlotinib 0.264 | [1] 0.061 | [4] 0.178

POGZ (UniProt Q7Z3K3)
Chain of UniProt Q7Z3K3 (Q7Z3K3 whole entry, looked up): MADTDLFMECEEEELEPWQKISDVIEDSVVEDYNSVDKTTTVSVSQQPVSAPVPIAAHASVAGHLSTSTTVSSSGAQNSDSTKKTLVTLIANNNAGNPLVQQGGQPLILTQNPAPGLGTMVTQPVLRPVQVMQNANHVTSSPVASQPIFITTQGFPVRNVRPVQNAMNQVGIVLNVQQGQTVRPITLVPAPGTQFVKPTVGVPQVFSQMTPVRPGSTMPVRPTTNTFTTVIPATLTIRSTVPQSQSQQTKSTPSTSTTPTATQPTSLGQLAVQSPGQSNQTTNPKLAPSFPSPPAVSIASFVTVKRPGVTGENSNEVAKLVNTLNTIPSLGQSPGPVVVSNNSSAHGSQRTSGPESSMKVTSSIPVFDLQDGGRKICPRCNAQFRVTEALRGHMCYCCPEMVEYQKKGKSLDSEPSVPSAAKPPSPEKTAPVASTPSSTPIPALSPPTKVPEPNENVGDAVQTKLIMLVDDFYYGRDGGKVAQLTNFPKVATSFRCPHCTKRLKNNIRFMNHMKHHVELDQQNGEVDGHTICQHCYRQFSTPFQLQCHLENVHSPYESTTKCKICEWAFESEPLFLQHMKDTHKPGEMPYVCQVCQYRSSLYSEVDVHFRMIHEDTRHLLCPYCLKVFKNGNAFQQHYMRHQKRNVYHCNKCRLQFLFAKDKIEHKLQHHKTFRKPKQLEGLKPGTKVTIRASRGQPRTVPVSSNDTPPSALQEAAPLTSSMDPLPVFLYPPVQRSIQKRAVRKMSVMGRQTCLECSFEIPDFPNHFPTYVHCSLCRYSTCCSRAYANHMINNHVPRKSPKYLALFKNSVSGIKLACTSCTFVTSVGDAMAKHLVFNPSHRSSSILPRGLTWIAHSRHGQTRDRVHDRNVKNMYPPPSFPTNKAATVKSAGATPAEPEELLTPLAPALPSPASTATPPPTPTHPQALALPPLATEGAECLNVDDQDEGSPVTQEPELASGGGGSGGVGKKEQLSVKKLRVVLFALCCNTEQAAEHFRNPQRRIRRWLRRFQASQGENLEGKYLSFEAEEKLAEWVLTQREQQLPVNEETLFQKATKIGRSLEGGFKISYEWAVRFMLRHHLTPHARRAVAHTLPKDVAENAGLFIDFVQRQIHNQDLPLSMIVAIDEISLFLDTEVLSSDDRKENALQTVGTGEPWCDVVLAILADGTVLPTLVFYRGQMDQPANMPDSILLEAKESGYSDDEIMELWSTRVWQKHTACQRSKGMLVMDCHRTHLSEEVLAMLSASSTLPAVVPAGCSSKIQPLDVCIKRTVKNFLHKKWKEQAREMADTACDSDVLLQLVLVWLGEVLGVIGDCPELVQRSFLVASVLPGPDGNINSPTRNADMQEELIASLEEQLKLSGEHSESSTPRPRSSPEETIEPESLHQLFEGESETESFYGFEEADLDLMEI
inactive: erlotinib 0.006 | [7] 0.085 | [3] 0.044 | [1] 0.033 | [8] -0.172 | [4] 0.023 | [9] 0.082 | [5] 0.026 | [6] 0.115

PAN2 (UniProt Q504Q3)
inactive: [2] 0.044

PNPLA4 (UniProt P41247)
Chain of UniProt P41247 (P41247 whole entry, looked up): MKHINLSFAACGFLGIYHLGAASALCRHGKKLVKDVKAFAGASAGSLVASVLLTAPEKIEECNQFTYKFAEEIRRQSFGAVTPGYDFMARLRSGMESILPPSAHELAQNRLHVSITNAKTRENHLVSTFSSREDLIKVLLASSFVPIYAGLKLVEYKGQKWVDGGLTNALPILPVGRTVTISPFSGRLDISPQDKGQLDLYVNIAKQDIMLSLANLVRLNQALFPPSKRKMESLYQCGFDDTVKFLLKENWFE
inactive: erlotinib 0.426 | [7] 0.13 | [1] -0.176 | [8] -0.148 | [2] 0.133 | [4] -0.084 | [9] 0.059 | [5] 0.108 | [6] 0.029

PCF11 (UniProt O94913)
inactive: [7] 0.04 | [8] -0.082 | [2] 0.111 | [4] -0.191 | [9] 0.083

PDE4DIP (UniProt E9PS60)
inactive: erlotinib 0.086 | [1] -0.175

PPP1R12B isoform 6 (UniProt O60237)
Chain of UniProt O60237 (O60237 whole entry, looked up): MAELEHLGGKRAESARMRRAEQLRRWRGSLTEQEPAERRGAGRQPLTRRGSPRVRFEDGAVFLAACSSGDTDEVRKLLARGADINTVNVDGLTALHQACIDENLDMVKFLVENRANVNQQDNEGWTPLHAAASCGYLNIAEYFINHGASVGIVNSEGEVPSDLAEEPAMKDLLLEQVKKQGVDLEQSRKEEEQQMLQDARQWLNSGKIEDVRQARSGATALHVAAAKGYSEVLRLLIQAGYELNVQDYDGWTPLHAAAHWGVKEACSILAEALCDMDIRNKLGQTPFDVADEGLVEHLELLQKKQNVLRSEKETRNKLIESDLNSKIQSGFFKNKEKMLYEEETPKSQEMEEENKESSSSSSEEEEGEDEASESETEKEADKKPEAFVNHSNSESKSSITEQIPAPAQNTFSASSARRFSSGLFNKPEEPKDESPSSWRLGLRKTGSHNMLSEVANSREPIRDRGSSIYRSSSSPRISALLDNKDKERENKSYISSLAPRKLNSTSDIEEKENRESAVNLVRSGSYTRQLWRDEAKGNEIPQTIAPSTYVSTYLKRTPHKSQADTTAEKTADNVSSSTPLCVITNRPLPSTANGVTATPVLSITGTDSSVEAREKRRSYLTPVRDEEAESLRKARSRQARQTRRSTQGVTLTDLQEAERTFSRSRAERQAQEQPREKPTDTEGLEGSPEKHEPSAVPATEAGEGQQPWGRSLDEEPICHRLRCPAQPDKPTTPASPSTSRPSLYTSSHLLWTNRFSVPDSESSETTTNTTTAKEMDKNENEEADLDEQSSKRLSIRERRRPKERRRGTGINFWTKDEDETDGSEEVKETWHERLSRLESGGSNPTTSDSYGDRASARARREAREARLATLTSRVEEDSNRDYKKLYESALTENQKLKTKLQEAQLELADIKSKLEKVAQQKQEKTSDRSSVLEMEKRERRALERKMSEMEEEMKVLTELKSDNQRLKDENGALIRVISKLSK
inactive: erlotinib 0.226 | [1] 0.001 | [2] -0.081

PHRF1 (UniProt Q9P1Y6)
Chain of UniProt Q9P1Y6 (Q9P1Y6 whole entry, looked up): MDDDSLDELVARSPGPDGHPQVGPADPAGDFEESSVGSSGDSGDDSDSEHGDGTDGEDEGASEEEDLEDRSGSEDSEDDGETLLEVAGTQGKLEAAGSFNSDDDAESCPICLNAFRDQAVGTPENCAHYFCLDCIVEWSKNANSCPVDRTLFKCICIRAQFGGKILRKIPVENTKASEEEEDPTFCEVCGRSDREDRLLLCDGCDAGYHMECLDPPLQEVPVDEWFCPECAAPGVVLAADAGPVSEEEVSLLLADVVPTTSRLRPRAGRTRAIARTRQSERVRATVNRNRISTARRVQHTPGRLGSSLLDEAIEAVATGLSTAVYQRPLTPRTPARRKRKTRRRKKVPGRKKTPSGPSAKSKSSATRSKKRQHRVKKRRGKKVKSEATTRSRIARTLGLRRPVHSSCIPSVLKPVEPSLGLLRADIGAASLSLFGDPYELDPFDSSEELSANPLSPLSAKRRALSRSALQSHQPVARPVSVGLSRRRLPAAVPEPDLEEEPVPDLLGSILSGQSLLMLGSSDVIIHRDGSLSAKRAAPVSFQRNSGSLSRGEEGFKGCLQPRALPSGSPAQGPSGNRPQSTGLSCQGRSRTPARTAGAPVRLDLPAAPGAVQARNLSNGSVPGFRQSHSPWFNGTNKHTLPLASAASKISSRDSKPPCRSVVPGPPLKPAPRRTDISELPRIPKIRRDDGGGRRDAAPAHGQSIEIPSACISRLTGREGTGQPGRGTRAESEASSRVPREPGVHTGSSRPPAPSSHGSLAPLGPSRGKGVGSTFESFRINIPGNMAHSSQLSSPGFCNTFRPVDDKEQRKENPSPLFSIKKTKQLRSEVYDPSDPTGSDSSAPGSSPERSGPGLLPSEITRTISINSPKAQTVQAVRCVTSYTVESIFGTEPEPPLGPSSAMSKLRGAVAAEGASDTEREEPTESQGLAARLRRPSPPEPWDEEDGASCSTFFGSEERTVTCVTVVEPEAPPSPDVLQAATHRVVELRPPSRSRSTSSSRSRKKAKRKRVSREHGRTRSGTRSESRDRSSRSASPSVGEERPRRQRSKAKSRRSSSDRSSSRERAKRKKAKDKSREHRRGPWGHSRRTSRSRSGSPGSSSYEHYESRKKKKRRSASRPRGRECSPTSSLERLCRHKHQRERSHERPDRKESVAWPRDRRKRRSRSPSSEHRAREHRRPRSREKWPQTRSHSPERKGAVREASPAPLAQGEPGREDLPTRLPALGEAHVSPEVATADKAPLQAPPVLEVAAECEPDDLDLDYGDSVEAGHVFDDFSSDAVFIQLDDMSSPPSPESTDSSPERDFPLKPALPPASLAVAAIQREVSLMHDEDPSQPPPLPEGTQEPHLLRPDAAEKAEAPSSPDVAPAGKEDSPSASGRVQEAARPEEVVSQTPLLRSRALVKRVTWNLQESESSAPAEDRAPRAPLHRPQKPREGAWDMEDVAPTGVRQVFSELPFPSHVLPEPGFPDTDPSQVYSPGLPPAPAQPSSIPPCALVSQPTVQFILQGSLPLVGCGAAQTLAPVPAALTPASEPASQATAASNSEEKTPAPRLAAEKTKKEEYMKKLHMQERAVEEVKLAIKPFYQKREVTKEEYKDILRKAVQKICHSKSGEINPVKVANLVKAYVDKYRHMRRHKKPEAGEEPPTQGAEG
inactive: erlotinib -0.161 | [1] 0.082 | [4] 0.073

PSMC3 (UniProt E9PLG2)
inactive: [3] -0.437 | [2] 0.151 | [5] 0.27 | [6] -0.045

PRR14L (UniProt Q5THK1)
inactive: [7] -0.168 | [8] 0.16 | [9] -0.091 | [5] 0.166 | [6] -0.023

PLCXD1 (UniProt Q9NUJ7)
inactive: [2] 0.025 | [4] -0.012

PSMA3 (UniProt G3V4X5)
inactive: [2] 0.051 | [4] 0.348

PCBP2 (UniProt F8VZX2)
inactive: erlotinib -0.014 | [1] -0.077 | [2] -0.019 | [4] -0.008

PGK2 (UniProt P07205)
inactive: [7] -0.055 | [3] -0.082 | [8] 0.152 | [2] -0.018 | [4] -0.057 | [9] -0.012 | [5] 0.034 | [6] 0.029
